Shown are actives, neighbours in structure and some others; about 7.4% of the full set was active somewhere.
NPC1 prom act: NPC1 promoter activation | Potency, µM (doses to about 9.22 µM), for the others: at the top dose activation, actives largely listed as activators | hit rate 2.4% among 320,000 | Huh7 NPC1 promoter luciferase reporter, 24 h; also: % of control where 0% means no effect; nearly all actives have a fitted effect of over 60% in size
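Luminescence from an NPC1 promoter-driven luciferase reporter in stably transfected Huh7 cells was measured after 24 h compound treatment at 37 °C, followed by 10 min ambient incubation with luciferase detection reagent.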
SMN2 splice up: increases expression of the SMN2 splice variant. Potency, µM (series often up to 46.1 µM), for the others: at the highest dose activity change, positive = activation, hits mostly activators. hit rate 2.8% among 210,000. HEK293 SMN2-luciferase splicing reporter, luminescence, 30-36 h; also: % of control where 0% means no effect; nearly all actives have a fitted effect of over 55% in size
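HEK293 cells carry an SMN2 […]–luciferase reporter in which exon 7 inclusion puts luciferase in frame. Cells were plated 10-12 h before compound addition, then incubated 30-36 h at 37C. ONE-Glo luminescence was read; sodium butyrate at 4.5 mM final served as control.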
ELG1 genotox: induces genotoxicity in HEK293T cells with luciferase-tagged ELG1. hit rate 1.3% among 330,000. HEK293T ELG1-luciferase reporter, luminescence, 16 h. Potency, µM (top dose mostly 46 µM), for inactives: at the highest dose activity change, positive = activation, hits mostly activators; also: % of control where 0% means no effect; nearly all actives have a fitted effect of over 60% in size
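HEK293T cells expressing luciferase-tagged ELG1 were treated with compound or DMSO for 16 hr at 37°C. Luciferase activity was then read after 30 min with ONE-Glo at room temperature; rising signal flags genetic stress.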
FLuc modulator: inhibits or activates purified firefly luciferase, miR-21 counter-screen; P08659; purified FLuc, Km substrates, luminescence inhibition; Potency, µM (top dose mostly 57.5 µM), for the others: top-dose activity change, negative = inhibition, hits mostly inhibitors; hit rate 6.9% among 360,000;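 also: plate controls were vehicle for no effect and reference inhibitor for full effect; nearly all actives have a fitted effect of over 55% in size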
Target sequence (P08659 whole entry, looked up): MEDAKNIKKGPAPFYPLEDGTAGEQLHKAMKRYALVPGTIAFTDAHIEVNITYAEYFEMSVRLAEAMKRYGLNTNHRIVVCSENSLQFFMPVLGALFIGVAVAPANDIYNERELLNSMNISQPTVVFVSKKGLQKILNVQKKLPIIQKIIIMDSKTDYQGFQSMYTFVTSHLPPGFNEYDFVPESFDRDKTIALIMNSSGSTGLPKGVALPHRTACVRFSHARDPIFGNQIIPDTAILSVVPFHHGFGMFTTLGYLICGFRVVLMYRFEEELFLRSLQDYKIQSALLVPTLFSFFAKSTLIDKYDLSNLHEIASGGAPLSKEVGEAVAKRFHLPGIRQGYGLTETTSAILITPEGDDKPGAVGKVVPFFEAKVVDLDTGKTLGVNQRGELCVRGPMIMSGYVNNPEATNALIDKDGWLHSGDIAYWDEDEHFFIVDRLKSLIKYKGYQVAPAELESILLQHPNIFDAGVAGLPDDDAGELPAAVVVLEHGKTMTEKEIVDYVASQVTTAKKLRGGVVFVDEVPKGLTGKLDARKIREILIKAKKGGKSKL
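Purified P. pyralis luciferase, 10 nM final, with Km-level 10 uM D-luciferin and 10 uM ATP in 50 mM Tris acetate pH 7.5, 10 mM Mg acetate, 0.01% Tween-20, 0.05% BSA; 6-point qHTS titration about 60 µM downward; luminescence read.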
Rab9 prom act: Rab9 promoter activation. Potency, µM (top dose mostly 9.22 µM), inactives show top-dose activation, negative = inhibition, usual class: activators. Huh7 Rab9 promoter-luciferase reporter, luminescence, 24 h. hit rate 2.8% among 320,000; also: % of control where 0% means no effect; nearly all actives have a fitted effect of over 60% in size
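Promoter activation is measured as luciferase luminescence in Huh7 cells stably transfected with a Rab9 promoter–luciferase construct, following 24 h compound exposure at 37 °C and 10 min reagent incubation at ambient temperature.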
Starred values were filed as active, the others as inactive; ? = inconclusive; / = no result shown; [ ] = dose if it differs, or a comment. Calls follow the shape of the dose curve; as a rule, active = well fitted curve in the direction sought with a large enough effect; inconclusive = small, poorly fitted or top-dose-only effect, or another doubt; inactive = no such curve, though single readings can be large; an effect the other way counts as inactive or inconclusive. Potency is read from the fitted curve at half-maximal effect.

SMILES | NPC1 prom act | SMN2 splice up | ELG1 genotox | FLuc modulator | Rab9 prom act
N#Cc1c(N)nc(N)nc1Nc1ccc(Br)cc1 | 1.3µM* | / | 9.2µM* | 6µM* | 1.4µM*
CCCCNC(=S)Nc1ccc(-c2nc3ccc(C)cc3s2)cc1 | 3.5µM* | 3.5µM* | 4.6µM* | 1.7µM* | 2.8µM*
CSc1nsc(/C=C/Nc2ccc(C(=O)O)cc2)c1C#N | -4% | 3% | -7% | 12µM* | 14%
COc1ccc(NC(=O)c2cccc([N+](=O)[O-])c2)cc1 | ? | 43% | ? | ? | ?
Cn1c(=O)n(C)c2cc(N3CCOCC3)c(NS(=O)(=O)c3ccc(Cl)cc3)cc21 | / | 17% | / | -8% | /
COc1ccc(NC(=O)c2cccc(OC(F)F)c2)cc1Cl | 3.5µM* | ? | 5.8µM* | 11µM* | 2.2µM*
COc1ccc(NC(=O)CSc2nc3ccc(OC)cc3[nH]2)cc1 | 2% | / | -5% | ? | 6%
COc1ccc(-c2nc3ccc(C)cn3c2NCc2ccc3c(c2)OCO3)cc1 | 28% | -87% | 12% | 13µM* | ?
Cc1ccc(-n2ncc3c(NCc4ccccc4)ncnc32)cc1C | / | / | / | 21µM* | /
O=C(Nc1nccs1)c1ccc2ccccc2c1 | 3.2µM* | / | 14% | 3µM* | 3.2µM*
CCSc1nc2ccccc2n1CC(=O)OC | 1% | -9% | -1% | -1% | -3%
CCOc1cc(/C=C/c2ccc3cccc([N+](=O)[O-])c3n2)ccc1O | -3% | 9% | 0% | ? | -1%
Nc1cc(N)nc(SCCc2ccccc2)n1 | 22% | / | ? | ? | 16%
Clc1ccc(C(Cn2ccnc2)OCc2c(Cl)cccc2Cl)c(Cl)c1 (configuration not stated) | -4% | / | 20% | -2% | 2%
Cc1cccc(CN2C(=O)c3ccccc3S(=O)(=O)c3ccc(C(=O)N4CCCC4)cc32)c1 | / | 0% | / | 1% | /
C[C@H]1[C@H](O)[C@@H](C)C=CC=CC=CC=CC=CC=CC=C[C@H](O[C@@H]2O[C@@H](C)[C@H](O)[C@@H](N)[C@@H]2O)C[C@@H]2O[C@](O)(C[C@@H](O)C[C@@H](O)[C@@H](O)CC[C@@H](O)C[C@@H](O)CC(=O)O[C@H]1C)C[C@H](O)[C@H]2C(=O)O | / | -4%[9.22 µM] | / | / | /
CS(=O)(=O)C1=NSC2=NC(=O)/C(=C\c3ccc(-c4ccccc4)o3)C(=N)N21 | 4% | 5% | 4% | 12µM* | 5%
COC(=O)c1nnc(C(=O)NCc2ccccc2)c2[nH]c3ccc(OC)cc3c12 | / | 6% | / | / | /
Cc1onc(-c2ccccc2)c1C(=O)N(Cc1ccco1)Cc1cccs1 | -4% | -15% | -3% | -8% | -4%
CC1CCC/C(=N\NS(=O)(=O)c2ccccc2)C1 (configuration not stated) | -1% | / | 0% | -2% | 0%
S=C(NCCc1ccccc1)N1CCN(C2CCCCC2)CC1 | 0% | 7% | 0% | -8% | -4%
CCc1ccc(OC(=O)c2ccn(CC)n2)cc1 | 0% | 3% | 3% | 15µM* | 3%
CCCc1cc(=O)oc2cc(OCC(=O)Nc3ccccn3)ccc12 | 3.5µM* | / | 21µM* | 15µM* | ?
COCCn1c(C)cc(O)c(C(c2ccccc2)N2CCC(C)CC2)c1=O (configuration not stated) | / | / | / | -3% | /
CNC(=O)c1sc(-c2ccccc2)nc1C | 26% | 0% | ? | ? | 13%
SMILES | NPC1 prom act | SMN2 splice up | ELG1 genotox | FLuc modulator | Rab9 prom act
Cc1ccc(-c2nc(-c3ccncc3)no2)cc1Cl | 2µM* | / | ? | 2.7µM* | 3.2µM*
CC(=O)Nc1sc(N/N=C\c2ccc(O)cc2)nc1-c1cccs1 | 11% | / | ? | 12µM* | 22%
Cc1cccc(NS(=O)(=O)c2ccc(C)c(C(=O)NCC(c3cccs3)N(C)C)c2)c1 (configuration not stated) | 0% | / | -6% | -13% | 1%
CSCc1ccc(C(=O)NCc2ccccc2)cc1 | 9% | 16% | 3% | 27µM* | -3%
CCCCN1C(=O)c2[nH]nc(-c3ccccc3O)c2C1c1ccc(C(C)(C)C)cc1 (configuration not stated) | / | 22% | / | 0% | /
Cc1ccc(S(=O)(=O)Nc2cccc(-c3ccc(N4CCC(C)CC4)nn3)c2)s1 | / | / | / | 0.76µM* | /
CCOc1ncccc1C(=O)Nc1ccc(C)c(S(=O)(=O)N2CCCCCC2)c1 | -2% | / | -7% | 0% | -6%
CCCC(C)NC(=O)c1ccc(-c2ccccc2)cc1 (configuration not stated) | ? | / | ? | ? | 1.8µM*
c1ccc2sc(NN=C3CCCCCC3)nc2c1 | 0.35µM* | 4.5µM* | 0.46µM* | 0.34µM* | 0.22µM*
COc1ccc(OCc2ccc(C(=O)O)cc2)cc1 | ? | 5µM* | 12% | 6.7µM* | ?
O=C(COC(=O)c1cc(=O)[nH]c2ccccc12)NC(=O)c1ccccc1 | 1% | / | -7% | 0% | 1%
O=C(c1ccccc1)c1cc2ccc(O)cc2oc1=O | 23% | 0% | 6% | 19µM* | 14%
Cc1nn(C)c(C)c1CN(Cc1nc(CCC(C)C)no1)C(C)C | -29% | / | 3% | -2% | -38%
CN1CCc2c(sc3c2C(=O)NC(c2ccc(OC(=O)c4ccccc4)cc2)N3)C1 (configuration not stated) | / | 16µM* | / | ? | /
CCCc1[nH]n(-c2nc3ccccc3s2)c(=O)c1C=NCC1CCCO1 (configuration not stated) | 6% | -7% | 2% | -18% | 14%
CCN(CC)c1ccc(NC(=O)c2cc(CN3CCCC3)on2)c(C)c1 | / | / | / | 7% | /
S=C(Nc1ccc2nsnc2c1)N1CCCC1 | 14% | / | 8% | ? | 26%
CCOc1cc(Br)c(COc2ccc(C)nc2[N+](=O)[O-])cc1OCC | 2% | / | -19% | 3% | -2%
Cc1ccc(Nc2nc3nonc3[nH]c2=O)cc1Cl | 9% | -74% | -16% | 21µM* | 2%
O=C(Nc1ccc2nsnc2c1)N1CCCCCC1 | 21% | -9% | ? | 17µM* | ?
Nc1cnn(C2OC(CO)C(O)C2O)c(=O)n1 (configuration not stated) | 0% | ? | -10% | 3% | 3%
Cc1ccc(C2=CC(c3ccccc3C)n3c(nc4ccccc43)N2)cc1 (configuration not stated) | / | / | / | 6µM* | /
O=C(NCc1ccccc1Cl)c1ccc(Nc2nc3ccccc3n3nnnc23)cc1 | / | 10% | / | -3% | /
COc1ccc(Cn2nnc(C(=O)Nc3ccc4c(c3)OCCO4)c2N)cc1Br | -2% | / | 10% | 21µM* | 13%
O=C(N/N=C/C=C\c1ccco1)c1ccccn1 | ? | / | ? | ? | 9%
O=C(Nc1ccc(F)cc1)c1ccccc1 | ? | 19% | ? | 24µM* | ?
COc1ccc(C(=O)Oc2ccc(C(C)=O)cc2)c(OC)c1 | -1% | 7% | 9% | 12µM* | 3%
O=C1CCCC/C1=C/Nc1cccc(C(F)(F)F)c1 | -3% | -6% | 19% | ? | 4%[1.84 µM]

Screening data (PubChem)
